The list is not random: actives were taken first. Their share in the collection is about 2.2%.
Shn3 inh set2 – reduction of Shn3 3'UTR firefly luciferase signal, primary screen, Schnurri-3 inhibitor project, cell-based, Clone20 osteoblasts, set 2; inhibition, % at 12.5 µM; Clone20 osteoblast Shn3 3'UTR firefly luciferase, 24 h; AID 588674, 2011; 360,000 compounds, 0.52% hits;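 active = mean inhibition of at least 75% with every replicate also reaching 75%; inconclusive = mean inhibition at least 75% but some replicate below; inactive = mean inhibition below 75%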;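 also: 0% = median of neutral control wells and 100% = pilot-screen positive control compound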
PfHsp90 set2 – growth inhibition of PfHsp90-expressing yeast, primary screen, antimalarial PfHsp90 inhibitor project, S. cerevisiae, BacTiter-Glo luminescence, single point, set 2. BacTiter-Glo ATP, 48 h; yeast lacking PDR1 and PDR3 efflux regulators. AID 504621, 2011. inhibition, % at 9.4 µM. 310,000 compounds, 0.32% hits;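 active = every replicate shows inhibition above about 80%, whatever the replicate mean, limit read from the data; inconclusive = mean inhibition reaches the set limit but some replicate falls short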;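 also: 0% = DMSO neutral controls and 100% = 20 µM radicicol positive controls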
Beta apoptosis – inhibitors of cytokine-induced beta cell apoptosis, primary screen, luminescence; INS-1E cytokine-induced death, ATP luminescence, 48 h; percent of positive-control rescue, neutral wells zero; protection from apoptosis, % (concentration not given with the values); 300,000 compounds, 0.8% hits; AID 435005, 2010;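 active = Every replicate reaches about 75%, or at least half do and their mean reaches it too, limit read from the data; inconclusive = At least half of replicates reach the limit but their mean does not; inactive = Under half of replicates reach the limit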;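 also: 0% = cytokine-treated negative control wells and 100% = positive control rescue; higher means more ATP so stronger rescue from cytokine killing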
CSC inhib – cancer stem cell viability inhibitors, primary screen, luminescence; 300,000 compounds, 1.1% hits; inhibition, % at 7.5 µM; AID 2717, 2010; cancer stem cell-like cells viability; in the data active = inhibition above about 75%; inconclusive = no clear call, values can overlap the other calls; tested in HMLE shEcad cells
Calb FLC – C. albicans growth inhibition with fluconazole, primary screen, CaCi-2 strain, Alamar Blue fluorescence | C. albicans CaCi-2 (fluconazole-resistant clinical isolate) + fluconazole, 48 h | growth inhibition, % (no concentration beside the values) | 300,000 compounds, 0.57% hits | AID 1979, 2009;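 active = growth inhibition above about 58% in most replicates, limit read from the data, passing the limit was not always enough; inconclusive = exactly half the replicates above a set limit; inactive = most replicates below a set limit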;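 also: all wells also contain fluconazole at 8 µg/ml as a sub-toxic cotreatment; 0% = median of DMSO wells and 100% = median of geldanamycin control wells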
The depositor's hits bear a star.

Cc1ccc(S(=O)(=O)Nc2ccccc2F)cc1C(=O)NCc1ccco1 was read as Shn3 inh set2 -1 and PfHsp90 set2 13.
For O=C(O)c1ccc(C=C(c2nc3ccccc3s2)c2nc3ccccc3s2)cc1 the results were Shn3 inh set2 -1, PfHsp90 set2 -12, Beta apoptosis -1, CSC inhib 82* and Calb FLC -3.
C#CCOCCOCCOCCNc1nc(N2CCN(C(=O)CCCCCCCCCCNC(=O)[C@H]([C@@H](C)CC)n3cc(CCCCCN)nn3)CC2)nc(N2CCN(C(=O)CCCCCCCCCCNC(=O)[C@@H]([C@H](C)O)n3cc(C)nn3)CC2)n1 was read as Shn3 inh set2 15, PfHsp90 set2 17, Beta apoptosis 81* and CSC inhib 109*.
C=CC[C@@H](CC(=O)OC(C)(C)C)C(=O)OC[C@H]1CCCN1C(=O)[C@@H](CC=C)CC(=O)N(CCO)Cc1ccccc1 was read as Shn3 inh set2 2, PfHsp90 set2 2, Beta apoptosis -8 and CSC inhib 4.
Screening COc1ccc(-c2cc(-c3ccco3)[nH]c(=O)c2C#N)cc1OC returned Shn3 inh set2 7, PfHsp90 set2 -44, Beta apoptosis 0, CSC inhib -1 and Calb FLC 17.
For COc1cc(OC)cc(-c2c(-c3cccs3)c3cc(-c4ccn[nH]4)ccc3n2C)c1 the results were Shn3 inh set2 -3, PfHsp90 set2 -4, Beta apoptosis 3 and CSC inhib 87*.
For C=CCn1c(SCc2c(C)noc2C)nc2sc3c(c2c1=O)CCCCC3 the results were Shn3 inh set2 28, CSC inhib 94* and Calb FLC -2.
CCOC(=O)CNC(=O)C1(c2ccccc2)CCCC1 was read as Shn3 inh set2 8, Beta apoptosis -2, CSC inhib -12 and Calb FLC -12.
Screening O=[N+]([O-])c1ccc(N=Nc2ncc[nH]2)cc1 returned Shn3 inh set2 73, PfHsp90 set2 -5, Beta apoptosis 54, CSC inhib 81* and Calb FLC -12.
For CCOC(=O)c1c(NC(=O)C2c3ccccc3Oc3ccccc32)sc(C(C)=O)c1C the results were Shn3 inh set2 89*, PfHsp90 set2 12 and Calb FLC 5.
`COc1ccc(C(=O)Nc2ccc(Cl)c(S(=O)(=O)Nc3ccccc3OC)c2)cc1` gave Shn3 inh set2 72, PfHsp90 set2 -22, Beta apoptosis -2, CSC inhib 9 and Calb FLC 18.
CS(=O)(=O)Nc1ccccc1C(=O)Nc1cccc(Cl)c1 was read as Shn3 inh set2 3, PfHsp90 set2 11, Beta apoptosis 31, CSC inhib 76* and Calb FLC 66.
O=C(Nc1ccc(F)cc1)OCCOc1ccc([N+](=O)[O-])cc1 was read as Shn3 inh set2 3, PfHsp90 set2 4, Beta apoptosis -3, CSC inhib 8 and Calb FLC -5.
For CCc1ccc(OCCNc2cc(N3CCNC(C)C3)ccc2[N+](=O)[O-])cc1 (configuration not stated) the results were Shn3 inh set2 89*, PfHsp90 set2 4 and Beta apoptosis 25.
`COC(=O)c1c(NC(=O)C2Cc3ccccc3C(=O)O2)sc2c1CCCC2` (configuration not stated) gave Shn3 inh set2 20, PfHsp90 set2 -28, Beta apoptosis 12, CSC inhib 32 and Calb FLC 45.
`O=S(=O)(c1cccc2ccccc12)N1CCC2CC1c1cc(Cl)ccc12` (configuration not stated) gave Shn3 inh set2 15 and PfHsp90 set2 -27.
For CC[C@@H](C(=O)[C@@H](C)[C@@H](O)[C@H](C)CCc1ccc(C)c(O)c1C(=O)O)[C@H]1O[C@](CC)([C@H]2CC[C@](O)(CC)[C@H](C)O2)C[C@@H]1C the results were Shn3 inh set2 92*, PfHsp90 set2 11, Beta apoptosis 97* and CSC inhib 117*.
For CN(C)c1ccc(-c2cc(NC=O)c3ncc(-c4ccc(F)c(Cl)c4)n3c2)cc1 the results were Shn3 inh set2 -15.
For CN(C)S(=O)(=O)N1CCN(c2ccc([N+](=O)[O-])c(N3CCCCC3)c2)CC1 the results were Shn3 inh set2 -4, PfHsp90 set2 24, Beta apoptosis 7, CSC inhib 25 and Calb FLC -14.
O=C(N/N=C/c1ccc([N+](=O)[O-])s1)c1ccccc1 was read as Shn3 inh set2 32, PfHsp90 set2 -33, Beta apoptosis -1 and Calb FLC 17.
`O=[N+]([O-])c1cccnc1N1CCC(c2cc(-c3ccc(Cl)cc3)n[nH]2)CC1` gave Shn3 inh set2 1, PfHsp90 set2 57, Beta apoptosis 3, CSC inhib 101* and Calb FLC 0.
COc1ccc(/C=N/Nc2cc(C)nc(-n3nc(C)cc3C)n2)c(OC)c1 was read as Shn3 inh set2 80, PfHsp90 set2 -22, Beta apoptosis 82*, CSC inhib 7 and Calb FLC 16.
`NNc1ncnc2scc(-c3ccc(Cl)cc3)c12` gave Shn3 inh set2 41, PfHsp90 set2 19, Beta apoptosis 94*, CSC inhib -6 and Calb FLC 15.
Screening O=C(CSC(=S)N1CCOCC1)Nc1nccs1 returned Shn3 inh set2 -24, PfHsp90 set2 -6, Beta apoptosis 2, CSC inhib -4 and Calb FLC 0.
Screening OCCN(CCO)CC(O)COc1ccc(C23CC4CC(CC(C4)C2)C3)cc1 (configuration not stated) returned Shn3 inh set2 31, PfHsp90 set2 5, Beta apoptosis 0, CSC inhib 78* and Calb FLC -58.
For COc1ccc(OC)c(NC(=O)Nc2nnc([C@@H]3O[C@H](CO)[C@@H](O)[C@H]3O)s2)c1 the results were Shn3 inh set2 -8.
Screening COc1ccc(S(=O)(=O)N(C(=O)c2ccco2)c2cc3sc(=O)oc3c3ccccc23)cc1 returned Shn3 inh set2 1, PfHsp90 set2 -9, Beta apoptosis 98*, CSC inhib 62 and Calb FLC 23.
For Clc1ccc(CSc2ccc(-c3ccccn3)nn2)cc1 the results were Shn3 inh set2 -24, PfHsp90 set2 -17, Beta apoptosis 84*, CSC inhib 127* and Calb FLC -21.
C[C@H](CO)N1C[C@H](C)[C@@H](CN(C)C(=O)Nc2ccc3c(c2)OCO3)Oc2ccc(NC(=O)Cn3cnnn3)cc2C1=O was read as Shn3 inh set2 2, PfHsp90 set2 -12, Beta apoptosis -9 and CSC inhib 7.
CCCCCCCC/C=C\CCCCCCCC(=O)NCCO was read as Shn3 inh set2 2, PfHsp90 set2 109*, Beta apoptosis -2 and CSC inhib -7.
Screening CCOc1ccc(C(C(=O)NC(C)(C)C)N(CCOC)C(=O)CCC(=O)Nc2ccccn2)cc1 (configuration not stated) returned Shn3 inh set2 11, PfHsp90 set2 6, Beta apoptosis -6, CSC inhib -1 and Calb FLC 6.

Assay outcomes (PubChem BioAssay)
